# Results: ChEMBL document CHEMBL4513216, “Probing the Open Global Health Chemical Diversity Library for Multistage-Active Starting Points for Next-Generation Antimalarials” (ACS Infect Dis, 2020)
# The whole screen tested about 68,000 compounds, of which about 2,700 (4%) showed an effect of 50% or more. Only a selection was taken, and strong results are over-represented in it overall.
# System: Plasmodium berghei
# Assay: Screen against P. berghei liver stage (PbLuc), transformed with Luciferase, at 2uM
# Assay type: functional, HepG2
# Conditions: tested at 2 uM
row,Structure (SMILES),INHIBITION
1,COCC(=O)N1CCC2(CCN(Cc3ccc(C)cc3)CC2)CC1,-4.2%
2,Cc1noc(CCNS(=O)(=O)N2CCCC2c2ccc(C)o2)n1 (stereo unspecified),20.34%
3,CC1CCN(CC(O)CNc2ccc(Cl)cn2)CC1 (stereo unspecified),58.9%
4,CS(=O)(=O)CCN(CCCO)C1CCc2ccccc21 (stereo unspecified),14.3%
5,CC(C)(C)C(=O)NCCC(=O)NS(=O)(=O)c1cccc(C#N)c1,-49%
6,CCCc1nc(C)cc(N2CCC3(CCC(=O)N(CCCO)C3)CC2)n1,-25.22%
7,CN(C)Cc1nnc2n1CCCN(C(=O)c1c[nH]cn1)C2,-51.91%
8,CNc1nc2c(s1)C(=O)CN(C(=O)NCc1ccccc1)C2,16.51%
9,CCN(Cc1cccc(C)c1)Cn1nc(C)c2c(C)onc2c1=O,-1.02%
10,O=C(CN1CCCC1CC(=O)c1ccccc1)NCc1ccccn1 (stereo unspecified),-47.19%
11,CS(=O)(=O)N[C@@H]1CCN(Cc2cccnc2)[C@H]1Cc1ccccc1,7.26%
12,CC(C)CCn1ccc(NC(=O)N2CCCC2CN2CCOCC2)n1 (stereo unspecified),-39.07%
13,CC(=O)NCCNC(=O)C1(Oc2cccnc2C)CCNCC1,53.19%
14,Cn1cc(CN2CC[C@H]3O[C@H](C(=O)NC4CC4)CC[C@H]32)c2ccccc21,-18.7%
15,c1cnn(CC2CCCCN2Cc2noc(C3CC3)n2)c1 (stereo unspecified),-10.47%
16,CC(C)CN1CCC2(COCc3cnc(-c4ccccc4)nc32)C1 (stereo unspecified),5.22%
17,Cc1ccc(-c2noc(C(O)CC(C)C)n2)nn1 (stereo unspecified),-12.08%
18,CC(C)=CCN1CC2(CCN(Cc3ncc[nH]3)CC2)CC1=O,20.34%
19,CCC(=O)c1cccc(S(=O)(=O)NC(C)C#N)c1 (stereo unspecified),31.51%
20,Cc1cnn(C2CN(Cc3nc(-c4ccsc4)no3)C2)c1,56.02%
21,c1ccc(CN2CC[C@]3(C[C@@H](Oc4ccccn4)CO3)C2)nc1,8.1%
22,Cc1cc(C)cc(CCC(=O)N(C)CCc2cn[nH]c2)c1,-4.26%

row,Structure (SMILES),INHIBITION
1,Cc1nccc(NCc2cc3n(n2)CCCN(S(C)(=O)=O)C3)n1,8.89%
2,CNS(=O)(=O)CCN1CC(c2ccccc2)(c2ccccc2)CCC1=O,40.51%
3,CC(Cc1c(F)cccc1F)NC(=O)CN(CC(N)=O)C(C)C (stereo unspecified),58.53%
4,CS(=O)(=O)c1cc(Cl)cnc1C1CCN(C(=O)C2CCOCC2)CC1,-33.32%
5,Cn1c(=O)oc2cc(Nc3ncc(C#N)cc3Cl)ccc21,53.13%
6,Cc1cnc(N2CCc3c(CNc4ccnc(C)n4)cncc3C2)nc1,-25.4%
7,CC(C)OCc1ccccc1CNC(=O)C(C)(C)C,-26.08%
8,CCC[C@H]1CN(Cc2cc(C#N)n(C)c2C)C[C@@H]1NS(=O)(=O)CC,35.26%
9,Cc1noc(C)c1CNCc1ccccc1N(C)C1CCN(C)CC1,50.46%
10,O=C(c1cccn1Cc1cccs1)N1CCN(C2CC2)CC1,-14.3%
11,OCC1CCCN1c1cc(NCCc2ccccn2)ncn1 (stereo unspecified),-13.49%
12,COc1ccc(SC(C)C(=O)N2CCC(C(N)=O)CC2)cc1 (stereo unspecified),-12.36%
13,O=C(c1ccccc1)N1CCC2(CC1)CNc1c(F)cccc12,-27.31%
14,Cc1noc(C)c1CCC(=O)N1CCN(CCn2cncn2)CC1,33.75%
15,Cc1cc(NCc2cc(C)oc2C(F)(F)F)n2nc(C)cc2n1,51.77%
16,Cc1oncc1C(=O)N1CC[C@H]2[C@H](CO[C@@H]2CNS(C)(=O)=O)C1,11.37%
17,Nc1cc2c(nn1)CCN(C(=O)c1cccc3c1OCO3)C2,4.55%
18,CN1CCC2(CC1)CN(C(=O)c1ccncc1)Cc1ccccc12,56.25%
19,CN(C)C(=O)c1cccc(CN2CCOC(Cn3cncn3)C2)c1 (stereo unspecified),74.35%
20,Cc1cc(C(=O)NCC2CCS(=O)(=O)C2)ccc1NC(=O)c1ccco1 (stereo unspecified),-34.12%
21,CC(C)CN1CCc2[nH]cnc2C12CCN(C(=O)c1ccc[nH]1)CC2,22.43%
22,CCn1nc(C)c2nc(C)nc(NCCc3ccc(C)cc3)c21,9.79%

row,Structure (SMILES),INHIBITION
1,CN(C)CCn1c([C@@H]2CCCO2)cc2cccnc21,47.82%
2,Cn1cc(CN2C[C@@H]3COC[C@]3(CNC(=O)c3ccsc3)C2)cn1,9.79%
3,Cc1cc(C)n(CC2CCCN2C(=O)c2cccnc2N(C)C)n1 (stereo unspecified),56.02%
4,CN(Cc1nc(C2CC2)no1)C(=O)c1cccc(CC2CCNCC2)c1,-11.41%
5,Nc1no[n+]([O-])c1C(=O)NCc1ccco1,84.12%
6,Cc1cc(C(F)(F)F)nc(CNC(=O)C2CCCCCN2C)n1 (stereo unspecified),20.77%
7,Cn1cc(CN2CC[C@H]3O[C@@H](C(=O)NC4CC4)CC[C@H]32)cn1,-43.66%
8,CCCS(=O)(=O)CCSc1cccc(C#N)c1,32.97%
9,COc1cc2c(cc1-c1nc3c(cnn3C(C)C3CC3)[nH]1)OCO2 (stereo unspecified),67.28%
10,CC(C)Cc1cc(NC(=O)c2n[nH]c3ccccc23)n(C)n1,64.16%
11,O=C1NCCCCC1Sc1n[nH]c(=O)n1C1CC1 (stereo unspecified),-5.76%
12,CCC1c2ccsc2CCN1C(=O)NCc1cccnc1OC (stereo unspecified),66.27%
13,CCC(=O)NCC(=O)NC(C)c1ccc(OCCC(C)C)cc1 (stereo unspecified),-14.65%
14,CCOCC1CN(C(=O)c2cnoc2C)Cc2cn(C)nc21 (stereo unspecified),-10.98%
15,COCC(=O)NC1(c2cccc(C(F)(F)F)c2)CCC1,24.82%
16,Cc1ccc2cccc(Oc3nc(C)c(C(=O)O)s3)c2n1,27.11%
17,COc1ccc2cc(NC(=O)CCNc3nc(C)cc(C)n3)cnc2c1,-6.83%
18,COC(=O)COc1nc(CC(C)C)c2c(c1C#N)CCCC2,26.06%
19,O=C(Cc1csc(-c2ccoc2)n1)NCCC(=O)N1CCCCC1,45.56%
20,Cc1nnn2c1COC(CNC(=O)c1cccn1C)C2 (stereo unspecified),42.4%
21,CS(=O)(=O)N[C@@H]1CN(C(=O)c2cccnc2)[C@@H]2CCCO[C@@H]21,-13.61%
22,NC(=O)CSCCC(=O)NCC1CC1,37.87%
